# Reference: PubChem BioAssay
# Active and inactive are the calls of the source.
# Legend:
# [1] = system: PRMT1 (protein arginine N-methyltransferase 1); test: small molecules binding arginine methyltransferase PRMT1 – biochemical, small-molecule microarray, 635 nm fluorescence, primary screen (AID 1088); conditions: higher = more signal;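 note: binding of Prmt1 protein to compounds spotted on small-molecule microarray slides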
# [2] = growth effects on S. cerevisiae YJM789 – YJM789 clinical isolate, OD600, 24 h, basal, primary screen (AID 1089); conditions: higher = more signal, called active from +8 up or from −8 down;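 note: growth of clinical yeast isolate S. cerevisiae YJM 789 seeded 1000 cells per well; test concentration not given here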
# [3] = S. pombe growth modifiers, basal conditions – strain 972, OD600, 24 h, no modulator, primary screen (AID 1090);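 note: basal condition with compound alone and no growth modifier present; test concentration not given here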; conditions: S. pombe 972 growth, higher = more signal, called active from +8 up or from −8 down
# [4] = budding yeast growth modifiers under rapamycin – strain BY4716, OD600, 96 h, primary screen (AID 1091); note: test concentration not given here; conditions: S. cerevisiae BY4716 + rapamycin, higher = more signal, called active from +8 up or from −8 down
# [5] = molecular target: Torsin-1A-interacting protein 2 (Homo sapiens) (UniProt Q8NFQ8); test: small molecules binding lysate-expressed LULL1 – cell lysate, human LULL1 lysate, 635/667 nm fluorescence, primary screen (AID 1092); conditions: small-molecule microarray, hLULL1 lysate binding, 635 nm fluorescence; higher = more signal;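 note: probe is lysate of COS7 cells overexpressing human LULL1; score merges per-feature 667 nm fluorescence with signal-to-noise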
# [6] = optical density change of DRC41 E. coli – strain DRC41, OD650, 24 h, E. coli filamentation project, primary screen (AID 1093);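 note: MC1000 strain lacking acrAB efflux and sulA so SOS filamentation is blocked; test concentration not given here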; conditions: E. coli DRC41 growth, higher = more signal, called active from +8 up or from −8 down
# [7] = probe aLefty2 binding to arrayed compounds – biochemical, biotinylated probe, 635/667 nm fluorescence, primary screen (AID 1094); conditions: small-molecule microarray, higher = more signal;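 note: score merges spot fluorescence near 667 nm with spot signal-to-noise ratio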
# [8] = system: Noggin (protein binding on small-molecule microarray); test: small molecules binding Noggin protein – biochemical, 635/667 nm fluorescence, primary screen (AID 1095); conditions: 635 nm fluorescence, higher = more signal;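 note: score merges 667 nm feature fluorescence with signal to noise over triplicate slides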
# [9] = molecular target: Neurogenic locus notch homolog protein 3 (Homo sapiens) (UniProt Q9UM47); test: small molecules binding NOTCH3 protein – biochemical, 635/667 nm fluorescence, primary screen (AID 1096); conditions: small-molecule microarray, 635 nm fluorescence, higher = more signal
# [10] = probe aEGFR binding to arrayed compounds – biochemical, biotinylated probe, 635/667 nm fluorescence, primary screen (AID 1097); conditions: small-molecule microarray, higher = more signal;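 note: probe is a biotinylated anti-EGFR antibody binding compounds printed on slides; score combines fluorescence near 667 nm and signal to noise of each spot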
# Neurogenic locus notch homolog protein 3 (Homo sapiens), sequence (Q9UM47 whole entry, looked up): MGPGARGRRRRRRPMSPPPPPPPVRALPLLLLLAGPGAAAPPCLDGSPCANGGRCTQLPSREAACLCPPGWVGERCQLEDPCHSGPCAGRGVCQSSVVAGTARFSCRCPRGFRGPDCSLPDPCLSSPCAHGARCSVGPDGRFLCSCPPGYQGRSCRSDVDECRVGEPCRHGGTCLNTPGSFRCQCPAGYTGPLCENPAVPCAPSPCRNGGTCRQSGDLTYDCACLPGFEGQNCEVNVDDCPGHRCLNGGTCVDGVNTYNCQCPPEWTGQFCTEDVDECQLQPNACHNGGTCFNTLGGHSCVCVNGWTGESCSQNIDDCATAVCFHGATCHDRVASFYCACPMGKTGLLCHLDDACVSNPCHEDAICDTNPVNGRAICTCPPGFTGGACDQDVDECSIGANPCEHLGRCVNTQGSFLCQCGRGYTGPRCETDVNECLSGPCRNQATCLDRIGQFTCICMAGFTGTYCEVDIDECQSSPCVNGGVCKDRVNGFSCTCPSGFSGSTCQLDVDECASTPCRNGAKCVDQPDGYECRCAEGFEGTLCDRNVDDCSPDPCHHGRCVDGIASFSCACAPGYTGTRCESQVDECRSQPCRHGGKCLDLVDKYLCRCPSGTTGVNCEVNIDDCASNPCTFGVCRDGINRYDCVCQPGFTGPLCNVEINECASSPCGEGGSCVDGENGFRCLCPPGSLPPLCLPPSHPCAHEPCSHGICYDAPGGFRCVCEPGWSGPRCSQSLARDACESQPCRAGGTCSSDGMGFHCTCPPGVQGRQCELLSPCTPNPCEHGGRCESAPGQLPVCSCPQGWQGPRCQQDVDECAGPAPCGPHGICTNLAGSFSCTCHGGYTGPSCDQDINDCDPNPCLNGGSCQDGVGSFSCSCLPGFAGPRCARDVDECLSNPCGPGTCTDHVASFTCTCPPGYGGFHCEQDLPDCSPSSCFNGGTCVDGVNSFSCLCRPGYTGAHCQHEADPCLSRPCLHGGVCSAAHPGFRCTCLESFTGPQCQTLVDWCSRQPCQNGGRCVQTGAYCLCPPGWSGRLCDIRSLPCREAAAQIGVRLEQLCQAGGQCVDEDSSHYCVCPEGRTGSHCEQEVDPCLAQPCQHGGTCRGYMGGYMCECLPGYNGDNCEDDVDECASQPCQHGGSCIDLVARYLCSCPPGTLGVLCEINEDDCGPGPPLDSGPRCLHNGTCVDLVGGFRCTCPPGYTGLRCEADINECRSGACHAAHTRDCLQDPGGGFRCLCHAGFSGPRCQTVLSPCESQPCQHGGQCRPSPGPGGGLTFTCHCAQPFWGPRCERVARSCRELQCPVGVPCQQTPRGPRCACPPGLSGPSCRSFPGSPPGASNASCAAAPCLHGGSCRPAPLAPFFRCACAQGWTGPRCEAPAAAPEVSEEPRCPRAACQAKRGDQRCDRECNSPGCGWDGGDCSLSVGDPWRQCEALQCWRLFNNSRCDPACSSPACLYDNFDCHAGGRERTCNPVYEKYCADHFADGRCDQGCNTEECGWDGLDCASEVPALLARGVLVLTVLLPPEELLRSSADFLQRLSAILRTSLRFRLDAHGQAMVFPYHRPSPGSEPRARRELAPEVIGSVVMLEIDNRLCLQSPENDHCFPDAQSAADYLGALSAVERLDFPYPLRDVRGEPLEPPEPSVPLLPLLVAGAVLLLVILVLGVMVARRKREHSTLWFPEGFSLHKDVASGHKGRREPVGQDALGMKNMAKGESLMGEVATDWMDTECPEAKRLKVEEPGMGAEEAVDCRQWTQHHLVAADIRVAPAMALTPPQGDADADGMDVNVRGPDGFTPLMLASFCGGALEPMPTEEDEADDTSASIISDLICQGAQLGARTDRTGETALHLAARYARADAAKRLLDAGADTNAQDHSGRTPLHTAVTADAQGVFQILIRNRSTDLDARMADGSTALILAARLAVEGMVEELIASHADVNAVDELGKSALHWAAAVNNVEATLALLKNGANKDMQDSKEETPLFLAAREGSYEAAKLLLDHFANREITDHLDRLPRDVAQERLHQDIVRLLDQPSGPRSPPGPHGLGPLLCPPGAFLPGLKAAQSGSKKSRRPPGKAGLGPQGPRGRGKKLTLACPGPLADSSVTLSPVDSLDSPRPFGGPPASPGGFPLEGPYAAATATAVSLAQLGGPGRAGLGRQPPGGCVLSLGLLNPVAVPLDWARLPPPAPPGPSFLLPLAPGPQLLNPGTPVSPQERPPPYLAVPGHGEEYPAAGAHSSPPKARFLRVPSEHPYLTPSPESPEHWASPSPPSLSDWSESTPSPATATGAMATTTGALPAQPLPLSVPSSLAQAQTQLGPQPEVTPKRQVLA
# Torsin-1A-interacting protein 2 (Homo sapiens), sequence (Q8NFQ8 whole entry, looked up): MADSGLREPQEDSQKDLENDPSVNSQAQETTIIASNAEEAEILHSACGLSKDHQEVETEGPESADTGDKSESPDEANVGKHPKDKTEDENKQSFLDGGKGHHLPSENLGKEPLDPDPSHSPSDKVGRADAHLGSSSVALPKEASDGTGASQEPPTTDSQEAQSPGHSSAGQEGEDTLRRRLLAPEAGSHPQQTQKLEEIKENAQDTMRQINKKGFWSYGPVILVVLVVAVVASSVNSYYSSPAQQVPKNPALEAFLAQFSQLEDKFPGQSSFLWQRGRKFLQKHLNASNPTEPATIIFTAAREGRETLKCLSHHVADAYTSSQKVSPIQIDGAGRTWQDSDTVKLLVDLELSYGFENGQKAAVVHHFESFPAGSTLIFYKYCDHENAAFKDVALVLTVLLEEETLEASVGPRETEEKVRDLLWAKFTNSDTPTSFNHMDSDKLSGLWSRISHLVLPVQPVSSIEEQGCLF
Compound,composite z-score [1],z-score [2],z-score [3],z-score [4],composite z-score [5],z-score [6],composite z-score [7],composite z-score [8],composite z-score [9],composite z-score [10]
O=C(CS)NCCCCCNC(=O)[C@H]1C[C@H]2C(=O)NCC(=O)N2[C@H]1c1cccc(OCCO)c1,0.151,-0.881 (inactive),0.145 (inactive),-0.336 (inactive),0.556,0.663 (inactive),-0.0778,0.262,-0.154,-0.0987
C=CC[C@]12N=C(c3ccc(OCCCO)cc3)O[C@H]1c1ccccc1N(CCS(=O)(=O)c1ccccc1)C2=O,1.49,-1.07 (inactive),-1.51 (inactive),0.811 (inactive),2.14,1.02 (inactive),0.0561,0.698,1.07,-0.0828
CC(C)[Si](C#CCCCC#N)(Oc1ccccc1Br)C(C)C,0.987,1.13 (inactive),-1.09 (inactive),-1.96 (inactive),0.86,-0.146 (inactive),-0.203,0.506,0.653,-0.0389
COC(=O)[C@@]1(Cc2ccc(F)cc2)[C@H]2c3cc(C(=O)N(C)C)n(Cc4ccc(C)o4)c3C[C@H]2CN1C(=O)c1ccccc1,0.323,-0.319 (inactive),-7.9 (inactive),0.792 (inactive),3.05,-0.386 (inactive),1.26,-0.386,-0.124,0.763
NC(=O)[C@@H]1[C@H]2C(=O)O[C@H](c3ccccc3)[C@H](c3ccccc3)N2[C@H](c2ccc(OCCO)cc2)[C@@]12C(=O)Nc1ccc(C#CC3=CCCCC3)cc12,1.55,0.529 (inactive),0.544 (inactive),2.91 (inactive),2.08,1.69 (inactive),0.0209,1.35,0.951,-0.0343
O=C1[C@H]2C=C(I)[C@H](C[C@@H]2OCCCCO)[C@@]12CO2,0.9,-1.04 (inactive),-0.983 (inactive),0.0593 (inactive),0.512,-1.09 (inactive),-0.0534,0.573,0.186,-0.165
O=C1[C@H]2C=C(Br)[C@H](C[C@@H]2OCCCCCCO)[C@@]12CO2,-0.729,0.335 (inactive),-1.29 (inactive),1.32 (inactive),-0.283,-1.74 (inactive),0.0183,0.387,-0.615,-0.131
COc1ccccc1CN1C(=O)c2ccccc2[C@@H](C(=O)NCc2ccccc2)[C@@H]1c1ccc(CO)cc1,0.713,0.649 (inactive),0.417 (inactive),0.253 (inactive),2.33,0.409 (inactive),-0.26,0.286,0.271,-0.336
COC(=O)[C@]1(Cc2ccccc2)N=C(c2ccc(OCCCO)cc2)O[C@@H]1c1ccccc1N=[N+]=[N-],1.52,-0.701 (inactive),-1.01 (inactive),24.6 (active),1.82,-0.604 (inactive),-0.0389,1.15,0.58,-0.0987
CCCC=C(CCC)[C@@H](NC(=O)OCC(C)C)c1ccccc1,0.934,0.69 (inactive),-0.623 (inactive),1.94 (inactive),2.01,-1.68 (inactive),0.678,1.11,1.12,0.548
COCCCNC(=O)[C@@]1(Cc2ccccc2CN=[N+]=[N-])N=C(c2ccc(OCCCO)cc2)O[C@H]1c1ccccc1CN=[N+]=[N-],1.24,-2.06 (inactive),-1.07 (inactive),26.7 (active),3.34,1.71 (inactive),0.239,0.406,0.885,-0.067
O=C1O[C@@H](c2ccccc2)[C@@H](c2ccccc2)N2[C@@H](c3ccc(OCCO)cc3)[C@]3(C(=O)Nc4ccc(C#CC5=CCCCC5)cc43)[C@@H](C(=O)N3CCCCCCC3)[C@H]12,1.53,1.1 (inactive),-1.09 (inactive),2.13 (inactive),3.98,0.29 (inactive),1.6,1.78,1.03,1.26
C=CCNC(=O)[C@H]1[C@@H]2C(=O)O[C@@H](c3ccccc3)[C@@H](c3ccccc3)N2[C@@H](c2ccc(O)cc2)[C@]12C(=O)Nc1ccc(C#CCCO)cc12,0.586,1.35 (inactive),1.84 (inactive),1.13 (inactive),1.97,0.515 (inactive),-0.0915,-0.325,-0.356,-0.201
O=C1OCCC=C[C@H]2OC34C=CCN(Cn5nnc6ccccc65)C(=O)[C@H]3N(CCO)C(=O)[C@@H]4C12 (stereo not given in full),-0.312,-0.352 (inactive),0.785 (inactive),-0.422 (inactive),-0.316,2.26 (inactive),-0.135,-1.26,-0.491,-0.345
COCC(=C=CC[C@H](O)c1cccc(OCCO)c1)CCO,1.47,-0.45 (inactive),-0.19 (inactive),-0.55 (inactive),2.12,0.0234 (inactive),-0.185,0.69,0.898,-0.112
CC1CC/C=C\[C@H]2OC34C=CCN(c5ccc6ccccc6c5)C(=O)[C@H]3N(CCO)C(=O)[C@@H]4C2C(=O)O1 (stereo not given in full),0.229,-0.646 (inactive),-1.4 (inactive),-0.764 (inactive),2.07,0.764 (inactive),0.314,-1.11,0.521,-0.123
O=C1NC(=O)C2C1C=CC(C(O)c1ccc(I)cc1)N2Nc1ccc(Cl)cc1Cl (stereo not given),0.265,-9.39 (active),-5.52 (inactive),-0.806 (inactive),2.64,-1.3 (inactive),0.162,-0.0422,0.925,-0.0953
CC(C)[Si](C#CCCCC#N)(O[C@H](c1ccccc1)c1cn(Cc2cccc(Cl)c2)nn1)C(C)C,1.52,-0.135 (inactive),-0.483 (inactive),-3.21 (inactive),1.42,1.79 (inactive),0.0322,0.342,1.13,0.0363
COc1ccc([Si](C)(C)[C@@H]2[C@@H](CCO)O[C@]3(C(=O)N(Cc4cccc(N5CCOC5=O)c4)c4ccccc43)[C@H]2C)cc1,1.42,4.03 (inactive),0.643 (inactive),37.8 (active),0.97,0.516 (inactive),-0.0357,0.825,0.797,-0.0564
CCCCC(=C=CC[C@H](O)c1cccc(OCCO)c1)C[C@H](O)c1ccccn1,0.483,-1.2 (inactive),-1.12 (inactive),-1.68 (inactive),-0.639,1.34 (inactive),-0.165,0.395,-0.153,-0.13
CC#CC(=O)Oc1ccc(Br)cc1C=CC(=O)OCC,0.162,-23.6 (active),-16 (active),-2.38 (inactive),1.18,-0.0056 (inactive),0.188,-0.157,0.0254,-0.0765
CC(C)(C)OC(=O)CC[C@@]1(C(=O)N2CCCCC2)N=C(c2ccc(OCCCO)cc2)O[C@@H]1c1ccccc1,1.54,-1.23 (inactive),-0.76 (inactive),-0.95 (inactive),3.52,-0.223 (inactive),0.0215,0.318,1.12,-0.0053
O=C1C2C=CC(C(O)C=Cc3ccc([N+](=O)[O-])cc3)N(Nc3ccccc3F)C2C(=O)N1c1ccccc1 (stereo not given),1.57,0.612 (inactive),2.1 (inactive),1.47 (inactive),3.1,-1.04 (inactive),0.0511,0.0689,0.994,0.293
C=CCOC(=O)[C@H]1[C@@H]2C(=O)O[C@@H](c3ccccc3)[C@@H](c3ccccc3)N2[C@@H](c2ccc(OCCOC(=O)[C@H]3C[C@H]4C(=O)N[C@@H](CCCCN(C)C)C(=O)N4[C@H]3c3cccc(OCCO)c3)cc2)[C@]12C(=O)Nc1ccc(I)cc12,1.54,1.71 (inactive),-1.05 (inactive),1.71 (inactive),2.84,-1.36 (inactive),-0.129,1.67,1.06,-0.15
C[N+](C)(C)CCCC[C@@H]1NC(=O)[C@H]2C[C@@H](C(=O)NCCCCCCNC(=O)CS)[C@@H](c3ccc(O)cc3)N2C1=O,-0.27,-0.304 (inactive),0.481 (inactive),-0.344 (inactive),0.908,0.138 (inactive),-0.17,0.395,-1.06,-0.126
[N-]=[N+]=Nc1ccccc1C[C@]1(C(=O)NCC(O)CO)N=C(c2ccc(OCCCO)cc2)O[C@H]1c1ccccc1 (stereo not given in full),0.909,1.25 (inactive),0.0558 (inactive),0.568 (inactive),2.2,0.291 (inactive),0.322,-0.5,0.394,-0.0826
O=C1NC(=O)C2C1C=CC(C(O)C=Cc1ccc([N+](=O)[O-])cc1)N2Nc1ccc(Cl)cc1Cl (stereo not given),0.782,-0.17 (inactive),-1.23 (inactive),-0.103 (inactive),2.47,-2.27 (inactive),0.729,-0.518,1.11,0.285
Cc1ccc([C@H]2C(C(=O)O)=CCN2S(=O)(=O)c2ccc(C)cc2)cc1,0.472,-0.76 (inactive),0.366 (inactive),-0.18 (inactive),2.82,-0.264 (inactive),0.228,0.11,0.189,-0.0828
O=C(NC1CC1)[C@@H]1c2ccccc2C(=O)N(C2Cc3ccccc3C2)[C@H]1c1ccc(CO)cc1,1.44,-0.0411 (inactive),0.682 (inactive),-0.514 (inactive),3.1,0.628 (inactive),-0.0441,0.976,0.722,-0.16
